Sampled rows, rich in hits. Any-hit rate of the full collection: about 3.2%.
Lamin A splicing = qHTS Assay for Modulators of Lamin A Splicing; HeLa LMNA splicing GFP/RFP minigene ratio, 48 h; Potency, µM (top dose mostly 46.1 µM), for inactives: at the highest dose ratio change, negative = inhibition, actives largely listed as inhibitors; 200,000 tested, 0.01% active; AID 1487, 2009; active means well fitted inhibition curve with a large enough effect in the signal ratio, with a control signal flat, not every such curve was filed as active; inconclusive means small, poorly fitted or top-dose-only effect, or effect the other way, or a change in a side signal; the % refers to the signal ratio; further: potency means the concentration at half of the fitted maximal effect; on the % scale 0 is the no-effect control and ±100 the full control effect
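S3 HeLa stable clones carrying a lamin A-EGFP splicing minigene plus DsRed2 were seeded at 600 cells/well in Opti-MEM with 2% FBS, pin-dosed and incubated 48 h at 37°C. Acumen cytometry (488 nm) gave the GFP/RFP total-intensity ratio.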
Tau FP inhib = qHTS for Inhibitors of Tau Fibril Formation, Fluorescence Polarization | 280,000 tested, 0.39% active | K18 P301L tau heparin fibrillization, Alexa594 FP, 6 h | Potency, µM (doses to about 57.7 µM), inactives show top-dose activity, negative = inhibition, usual class: inhibitors; further: potency means the concentration at half of the fitted maximal effect; on the % scale 0 is the no-effect control and ±100 the full control effect; nearly all actives have a fitted effect of over 55% in size
Target sequence (P10636 561-689 P618L limits assumed): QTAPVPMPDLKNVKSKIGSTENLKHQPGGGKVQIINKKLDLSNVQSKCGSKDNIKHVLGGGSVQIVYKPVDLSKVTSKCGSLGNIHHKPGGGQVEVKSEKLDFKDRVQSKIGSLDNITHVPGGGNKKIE
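Quantitative HTS format: compounds meet 15 uM recombinant K18 P301L tau and Alexa 594-tau tracer in 100 mM sodium acetate pH 7; 20 uM heparin triggers fibrillization at 37 C over 6 hr; FP gives the signal.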
Tau ThT inhib = qHTS for Inhibitors of Tau Fibril Formation, Thioflavin T Binding; Microtubule-associated protein tau (Homo sapiens), P10636; recombinant tau K18 P301L, heparin-induced fibrillization, ThT fluorescence; Potency, µM (doses to about 57.4 µM), without a hit: at the highest dose activity, negative = inhibition, hits mostly inhibitors; 270,000 tested, 2.1% active; further: potency means the concentration at half of the fitted maximal effect; on the % scale 0 is the no-effect control and ±100 the full control effect; nearly all actives have a fitted effect of over 55% in size
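Tau K18 P301L fragment (15 uM unlabeled plus 0.24 uM Alexa 594-labeled) in 100 mM sodium acetate pH 7 with compound, fibrillization induced by 20 uM heparin for 6 hr at 37 C. Thioflavin T (30 uM) added, fluorescence read after 1 hr (ex 450, em 510 nm).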
Tau fluor cs = Counterscreen qHTS for Inhibitors of Tau Fibril Formation, Fluorescence Polarization; 280,000 tested, 0.93% active; AID 1463, 2008; Potency, µM (top dose mostly 57.7 µM), without a hit: top-dose activity change, negative = decrease; tau K18 P301L Alexa594 fluorescence, heparin fibrillization; further: potency means the concentration at half of the fitted maximal effect; on the % scale 0 is the no-effect control and ±100 the full control effect; nearly all actives have a fitted effect of over 55% in size
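Human tau K18 P301L (15 uM unlabeled, 0.24 uM Alexa 594-labeled) in 100 mM sodium acetate pH 7 with 20 uM heparin, 6 hr at 37 C. ThT 30 uM added, 1 hr ambient; Alexa 594 FP and total fluorescence read at 555/632 nm.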
CBFb-RUNX1 inh = qHTS Assay for Compounds Blocking the Interaction Between CBF-beta and RUNX1 for the Treatment of Acute Myeloid Leukemia; Runt-related transcription factor 1 (Homo sapiens) + Core-binding factor subunit beta …; Potency, µM (doses to about 59.8 µM), without a hit: top-dose activity, negative = inhibition, actives largely listed as inhibitors; AlphaScreen CBFb-His/RUNX1-biotin binding, biochemical; 230,000 tested, under 10 active; further: % of control where 0% means no effect
Target sequence (Q01196 whole entry, looked up): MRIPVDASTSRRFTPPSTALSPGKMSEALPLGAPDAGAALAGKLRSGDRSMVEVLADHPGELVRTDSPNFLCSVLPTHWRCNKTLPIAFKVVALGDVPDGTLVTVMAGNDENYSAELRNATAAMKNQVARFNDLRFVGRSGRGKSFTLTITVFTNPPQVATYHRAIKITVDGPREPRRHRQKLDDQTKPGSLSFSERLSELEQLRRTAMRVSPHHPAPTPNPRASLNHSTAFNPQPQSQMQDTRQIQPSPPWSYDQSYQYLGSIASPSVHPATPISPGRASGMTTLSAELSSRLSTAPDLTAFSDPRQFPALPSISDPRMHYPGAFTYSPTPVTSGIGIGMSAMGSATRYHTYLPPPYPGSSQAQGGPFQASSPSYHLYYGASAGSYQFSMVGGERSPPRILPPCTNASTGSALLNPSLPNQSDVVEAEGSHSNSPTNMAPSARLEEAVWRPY
Target sequence (Q13951 whole entry, looked up): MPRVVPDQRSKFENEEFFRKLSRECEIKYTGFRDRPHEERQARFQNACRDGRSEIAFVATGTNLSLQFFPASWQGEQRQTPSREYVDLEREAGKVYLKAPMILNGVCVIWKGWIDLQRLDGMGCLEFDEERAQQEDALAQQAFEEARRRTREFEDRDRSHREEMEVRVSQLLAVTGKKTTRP
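Interaction loss through any mechanism counts as activity. Pre-formed complex of His-CBF-beta and biotin-RUNX1 (30 nM apiece) is incubated with compound 15 min, then with 50 ng nickel and 50 ng streptavidin beads for 90 min before AlphaScreen detection.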
JMJD2E inh = qHTS Assay for Inhibitors of Human Jumonji Domain Containing 2E (JMJD2E) | Lysine-specific demethylase 4E (Homo sapiens), B2RXH2 | JMJD2E catalytic domain, FDH-coupled NADH fluorescence (FDH is formaldehyde dehydrogenase) | Potency, µM (highest dose often 57.1 µM), without a hit: at the top dose activity change, negative = inhibition, usual class: inhibitors | 230,000 tested, 1.6% active; active means well fitted inhibition curve with a large enough effect, not every such curve was filed as active; inconclusive means small, poorly fitted or top-dose-only effect, or another doubt; inactive means no such curve, though single readings can be large or run the other way;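 further: potency means the concentration at half of the fitted maximal effect; 0% = wells with enzyme and -100% = buffer wells without enzyme; nearly all actives have a fitted effect of over 50% in size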
* = called active by the depositor; ? = inconclusive; · = no result given; ! = not active in a repeat; [ ] = remark or other dose. Unless noted, the call rests on the fitted dose curve; in most records, active means well fitted curve in the direction sought with a large enough effect; inconclusive means small, poorly fitted or top-dose-only effect, or another doubt; inactive means no such curve, though single readings can be large; an effect the other way counts as inactive or inconclusive.

SMILES	Lamin A splicing	Tau FP inhib	Tau ThT inhib	Tau fluor cs	CBFb-RUNX1 inh	JMJD2E inh
Cn1/c(=N/N=C/c2ccc([N+](=O)[O-])cc2)sc2ccccc21	0.1%	3.6%	?	-6.9%	0.6%	12.0%
O=C(O)/C=C/c1ccc(O)c(O)c1	?	-10.1%	?	-20.8%	-4.7%	0.562µM*!
COc1ccc(NC(=O)c2c(Nc3ccccc3)sc(C(=O)c3ccc(F)cc3)c2N)cc1	?	3.0%	11.2µM*	?	?	38.8%
CCOC(=O)c1cnc2cc(-c3ccc(OCC)cc3)nn2c1-c1ccccc1	·	0.7%	-1.8%	-5.9%	·	·
COc1cc(O)c2c(=O)c(O)c(-c3ccc(O)c(O)c3)oc2c1	?	-1.9%	5.01µM*	20µM*[quencher]	-15.5%	22.4µM*
CCOC(=O)c1ccoc1CSCc1ccc(C(=O)OC)o1	-3.4%	?	25.1µM*	-27.7%	-0.8%	-12.8%
COC(=O)NC(c1cccc(C)c1)[C@@]1(C(=O)OC)CCCC1=O (stereo partly specified)	·	-1.4%[11.6 µM]	-8.3%[11.5 µM]	-3.9%[11.6 µM]	4.7%[13.1 µM]	·
COC(=O)c1sc2ccccc2c1S(=O)(=O)N1CCN(c2ccc(C(C)=O)cc2)CC1	?	-2.7%	?	-21.9%	·	·
COc1cc(N=c2ssnc2Cl)c(OC)cc1Cl	?	?	10µM*	-29.5%	-24.0%	12.6µM*
CCC(NC(C)C)C(O)c1ccc(O)c(O)c1 (stereo unspecified)	?	-11.1%	?	?	4.4%	12.6µM*
O=C(Nc1ccc(N2CCOCC2)cc1)Nc1ccc2nc(-c3ccco3)c(-c3ccco3)nc2c1	?	-2.6%	8.5%	6.3%	-4.6%	-2.7%
COc1ccc2c(c1)-c1nc(/N=C/c3ccc(O)c(OC)c3)sc1CC2	-8.5%	?	31.6µM*	-24.2%	-2.9%	?
Cc1cc(N/N=C/c2c[nH]c3ccccc23)c2ccccc2n1	·	-2.5%	-12.1%	-23.8%	-21.5%	?
COc1ccccc1/C=C/C=C1N=C(/C=C/c2ccc(Cl)cc2)OC/1=O	-7.9%	-4.3%	12.6µM*	-9.8%	-6.5%	?
Cc1ccc(NC(=O)c2c(NC(=O)C(F)(F)F)sc3c2CCCCC3)cc1	·	9.6%	14.1µM*	?	·	·
COC(=O)c1scc(-c2ccc(C)cc2)c1S(=O)(=O)N1CCN(c2ccc(OC)cc2)CC1	?	?	-4.2%	?	·	·
CCOC(=O)c1c(N)sc2c1CCC(CC)C2 (stereo unspecified)	8.5%	-0.3%	?	?	2.5%	0.8%
CCCc1cc(-c2[nH]ncc2-c2ccc3c(c2)OCCCO3)c(O)cc1OC	?	-13.0%	?	10µM*[quencher]	-20.2%	?
COc1ccc(-n2c(=O)c(-c3ccc(F)cc3)nc3cnc(N4CCOCC4)nc32)cc1	1.1%	·	·	·	·	·
O=C(Nc1cc(Cl)ccc1O)c1cc2nc(-c3ccc4c(c3)OCO4)cc(C(F)(F)F)n2n1	·	-3.4%	?	?	·	·
CC(=O)Nc1sc(NC(=O)c2ccc([N+](=O)[O-])cc2)nc1-c1cccs1	·	1.5%	7.94µM*	?	-2.9%	-4.6%
COc1cc(N2CCCC2)c(OC)cc1/C=C1/NC(=S)NC1=O	-11.6%	-5.6%	11.2µM*	?	-28.1%	-5.3%
Cc1nn(-c2ccccc2)c(N)c1N=Nc1ccccc1	9.5%	2.1%	8.91µM*	?	-22.6%	3.3%
N#C/C(=C/c1ccc(O)c([N+](=O)[O-])c1)C(=O)Nc1ccccc1	·	8.1%	8.91µM*	?	-1.7%	-10.7%
O=c1c(O)c(-c2ccc(O)cc2)oc2cc(O)ccc12	·	3.3%	?	?	?	?
SMILES	Lamin A splicing	Tau FP inhib	Tau ThT inhib	Tau fluor cs	CBFb-RUNX1 inh	JMJD2E inh
CCOc1ccc(NC(=S)Nc2cccc3cnccc23)cc1	?	-9.4%	?	-26.0%	-2.2%	?
CSc1nc(/C=C2\C=Nc3ccccc32)c(O)n1C	-8.5%	10.6%	11.2µM*	?	-4.7%	2.3%
COc1cc(CNc2ncnc3c2[nH]c2ccc(C)cc23)cc(OC)c1	·	14.5%	13.1%	15.8µM*[quencher]	-11.7%	?
Cc1cc2c(cc1S(=O)(=O)Nc1ccc(C(C)C)cc1)OCCN2C	-2.5%[46 µM]	3.6%	-4.0%	3.4%	·	·
O=C(N/N=C/c1ccncc1)C1CC1(c1ccccc1)c1ccccc1 (stereo unspecified)	·	-7.0%	?	?	2.2%	-13.1%
COc1cc(/C=C(\C#N)c2nc3ccccc3[nH]2)cc(Br)c1OCc1ccccc1	?	?	?	12.6µM*[quencher]	1.2%	?
CC(=O)N1N=C(c2ccccc2)OC1c1ccc([N+](=O)[O-])s1 (stereo unspecified)	·	?	?	-18.1%	-13.9%	14.1µM*
COC(=O)/C(=C1/Oc2ccc(C(C)(C)C)cc2S1)C(F)(F)F	-13.5%	-11.7%	-15.3%	-5.8%	-1.7%	4.4%
COC(=O)c1ccc(-c2ccc(C(c3c(C)[nH][nH]c3=O)c3c(C)[nH][nH]c3=O)o2)cc1	·	?	5.01µM*	-26.0%	?	?
CCC1=Nc2cc(C(=O)NCC3CCCO3)ccc2Sc2ccc(Cl)cc21 (stereo unspecified)	·	3.6%	-0.9%	-5.1%	-4.9%	3.9%
CCOC(=O)c1c(/N=C/c2cc(OC)cc([N+](=O)[O-])c2O)sc(C)c1C	-18.0%	?	8.91µM*	?	-11.1%	-4.7%
CN1CCC(=O)N(C(CSc2ccc(Br)cc2)c2ccccc2)CC1 (stereo unspecified)	·	·	·	·	-0.7%	·
CN(C)c1ccc(Nc2nc(N)c([N+](=O)[O-])c(N3CCOCC3)n2)cc1	-18.3%	6.6%	15.8µM*	?	?	3.0%
CC(=O)N[C@@H](C(=O)O)C(C)(C)SN=O	·	?	28.2µM*	-19.8%	11.9%[21.7 µM]	-16.2%
CCOC(=O)c1c(N)sc(N)c1C(=O)OCC	0.1%	?	14.1µM*	?	8.7%	-5.5%
CCc1ccc(NC(=O)CSc2nc(=O)n(Cc3ccco3)c3c2CCC3)cc1	20.8%[46 µM]	-3.5%	-13.9%	-12.6%	·	·
CCCCS(=O)(=O)N1CCc2nc(-c3ccccc3)c3c(c2C1)CO[C@@H](C)C3	1.3%[9.22 µM]	-1.6%[11.6 µM]	3.7%[11.5 µM]	-1.4%[11.6 µM]	-7.6%[13.1 µM]	7.2%[11.4 µM]
CCN(CC)CCCn1c(-c2ccccc2)nc2c(N3CCOCC3)nc(C)nc21	·	?	-3.0%	-18.2%	1.6%	?

From PubChem
